Experimental data reported in PubChem BioAssay (NCI).
The panel holds about 79,000 compounds, 15% with a hit somewhere; the sample as a whole holds those more often. Cut-off read from the data, not from the text of the source: active = growth inhibition above about 70%; inactive = the rest. Where a SMILES comes first, the peptide text is derived from it. The star is where a group is joined. Cbz = O=C(OCc1ccccc1)*

Tests used:
[1] = NCI Yeast Anticancer Drug Screen. Data for the rad50 strain (AID 155);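 note: 0% = growth of vehicle-only cultures of the same strain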; settings: S. cerevisiae rad50 strain growth inhibition; at 50.0 µM; stronger effect = higher value
Procedure, shortened: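 Relative growth inhibition (compound vs vehicle) was measured in yeast with a defined repair-gene alteration.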

[2] = NCI Yeast Anticancer Drug Screen. Data for the mec2-1 strain (AID 157); settings: S. cerevisiae mec2-1 strain, at 50.0 µM, stronger effect = higher value
Procedure, shortened: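 Strain: mec2-1 (DNA repair/cell cycle alteration). Compound exposure, then growth measured; inhibition expressed relative to vehicle.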

[3] = NCI Yeast Anticancer Drug Screen. Data for the sgs1 mgt1 strain (AID 161);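 note: 0% = growth of cultures given vehicle only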; settings: S. cerevisiae sgs1 mgt1 strain, at 50.0 µM, stronger effect = higher value
Procedure, shortened: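 Read-out: growth inhibition vs vehicle controls. Cells: mutant yeast strain deficient in DNA damage repair.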

[4] = NCI Yeast Anticancer Drug Screen. Data for the cln2 rad14 strain (AID 165);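 note: 0% = growth equal to vehicle treated cultures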; settings: S. cerevisiae cln2 rad14 strain, at 50.0 µM, stronger effect = higher value
Procedure, shortened: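 Compounds are applied to the cln2 rad14 yeast strain, and growth is then compared with that of vehicle-treated cultures to give inhibition.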

[5] = NCI Yeast Anticancer Drug Screen. Data for the bub3 strain (AID 167); settings: S. cerevisiae bub3 mutant strain, at 50.0 µM, stronger effect = higher value
Procedure, shortened: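 Screening used yeast with an engineered genetic alteration affecting cell cycle control. Compound-exposed cultures were compared with vehicle cultures, and reduced growth was taken as inhibition.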

[6] = NCI Yeast Anticancer Drug Screen. Data for the mlh1 rad18 strain (AID 175); settings: S. cerevisiae mlh1 rad18 strain growth inhibition; at 50.0 µM; stronger effect = higher value
Procedure, shortened: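 Read-out is yeast growth inhibition, calculated against vehicle-only controls. The compound was applied to a strain engineered with DNA damage repair alterations.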

Measured: growth inhibition

O=C1NC(=O)C(c2ccco2)N1 (stereo unspecified)
inactive: [1] 3.7% | [2] -1.55% | [3] -12.2% | [4] 4.8% | [5] -16.7% | [6] 8.2%

CCCC1(C(OC)OC)NC(=O)N(Cc2ccccc2)C1=O (stereo unspecified)
inactive: [1] 4.45% | [2] -5.15% | [3] 5.15% | [4] -19.7% | [5] -2.1% | [6] 4.75%

CCOC(=O)c1cc2c(oc1=O)-c1cc(C)ccc1OC2C (stereo unspecified)
inactive: [1] -9.45% | [2] -14.8% | [3] 8.75% | [4] -40.6% | [5] -38.4% | [6] 11.1%

CCC(CC)(CC#N)C1CCCCC1
inactive: [1] -0.8% | [2] -0.35% | [3] -0.6% | [4] -13.8% | [5] -3.15% | [6] -8.2%

Clc1cc2nc(C3CCCO3)[nH]c2cc1Cl (stereo unspecified)
inactive: [1] 24.3% | [2] 2.15% | [3] 29.5% | [4] 5% | [5] 19.9% | [6] 55.2%

N#CNc1nc(N)cc(N)n1
inactive: [1] 2.25% | [2] 9.35% | [3] -1.5% | [4] -5.85% | [5] -1% | [6] -4.6%

NC(CSS(=O)(=O)CC(N)C(=O)O)C(=O)O (stereo unspecified)
inactive: [1] -5.85% | [2] 3.45% | [3] 6.15% | [4] -20.7% | [5] 6.4% | [6] -7.05%

ClC(=Nc1cccc(Cl)c1)C(Cl)=Nc1cccc(Cl)c1
inactive: [1] -6.5% | [2] -1.7% | [3] -2.05% | [4] 12.6% | [5] 6.45% | [6] 1.15%

Cc1cc(C)c(SSc2c(C)cc(C)cc2C)c(C)c1
inactive: [1] -7.8% | [2] -8.65% | [3] -3.9% | [4] -15.6% | [5] 7.6% | [6] -1.6%

O=C(O)C(CO)NC(=O)C1CCCN1C(=O)OCc1ccccc1 (stereo not drawn) (Cbz-Pro-Ser-OH; configuration not given here)
inactive: [1] -1.95% | [2] -17.8% | [3] -5.7% | [4] -1% | [5] -4.75% | [6] -18%

Cc1cc(N(CCC#N)CCC#N)ccc1N=Nc1cccc(C(=O)O)c1
inactive: [1] -40.4% | [2] -33.8% | [3] -10% | [4] -16.4% | [5] -33.8% | [6] -27.1%

CC(=O)NCC(N)=S
inactive: [1] 5.85% | [2] -24.1% | [3] 0.65% | [4] -1.55% | [5] 5.3% | [6] 4%

CCCc1[nH]nc(CCC(=O)N(Cc2ccccc2)Cc2ccccc2)c1CC
inactive: [1] -6.65% | [2] -26.4% | [3] 11.6% | [4] 2.3% | [5] -7.9% | [6] -18.1%

O=c1c2n(c(=O)c3n1CCC=3)CCC=2
inactive: [1] -2.5% | [2] -13.5% | [3] -0.6% | [4] -25.1% | [5] -6.85% | [6] 9.35%

CCOc1cc([N+](=O)[O-])c(OCC)cc1Cl
inactive: [1] -24.6% | [2] -53.5% | [3] -19.9% | [4] 11% | [5] -17.6% | [6] -29.6%

CCc1cccc2[nH]c3cc([N+](=O)[O-])ccc3c12
inactive: [1] 12% | [2] -13.8% | [3] 2.5% | [4] -22.8% | [5] -0.4% | [6] 15.7%

O=c1ccn(C2OC(C(O)CO)C(O)C2O)c(=O)[nH]1 (stereo unspecified)
inactive: [1] -4.95% | [2] -2.55% | [3] 5.45% | [4] -60.8% | [5] -8.15% | [6] 9.25%

COCCN(CCOC)C1C2=C(CCCC2)OS(=O)(=O)C1c1ccccc1 (stereo unspecified)
inactive: [1] 26.9% | [2] -4.75% | [3] 6.45% | [4] 12.9% | [5] 3.2% | [6] 0.05%

CC(=O)NC1C(SC(=O)NCCCl)OC(COC(C)=O)C(OC(C)=O)C1OC(C)=O (stereo unspecified)
inactive: [1] -7.75% | [2] -8.6% | [3] -3.2% | [4] -16.8% | [5] -27.3% | [6] -4.3%

CCOC12CC(OC(=O)N1)C(C)C1OC1(C)C(OC(=O)C(C)N(C)C(C)=O)CC(=O)N(C)c1cc(cc(OC)c1Cl)C/C(C)=C/C=CC2OC (stereo unspecified)
inactive: [1] -21.1% | [2] -29.6% | [3] -30.9% | [4] -0.4% | [5] -20.4% | [6] -5.25%

CC(CO)C1C[C@H](O)[C@@]2(C)CC(=O)C=C(CO)[C@@H]2C1 (stereo partly specified)
inactive: [1] 35% | [2] 22.6% | [3] -3.55% | [4] 25.9% | [5] -7.15% | [6] -46%

CC1COC(C)(C2CC2)O1 (stereo unspecified)
inactive: [1] 6.6% | [2] 9.95% | [3] -24.4% | [4] -13.7% | [5] 7.45% | [6] 6.5%

CC(=O)C1(O)CCC2C3CCC4CC(=O)CCC4(C)C3C(=O)CC21C (stereo unspecified)
inactive: [1] 4.4% | [2] -24.8% | [3] 2.25% | [4] 27.9% | [5] 13.6% | [6] -10.6%

CCN=C(c1ccccc1)N(O)c1ccccc1
inactive: [1] -10.7% | [2] 9.2% | [3] -3.15% | [4] 6.35% | [5] 7.7% | [6] -14.1%

Cc1cc(C)cc(NC(N)=S)c1
inactive: [1] 11.8% | [2] -0.25% | [3] 6.9% | [4] -5.3% | [5] 10.6% | [6] 11.7%

CN(C)Cc1cccc(C(F)(F)F)c1C(O)c1ccccc1 (stereo unspecified)
inactive: [1] 7.75% | [2] -10.2% | [3] -5.3% | [4] 3.9% | [5] 7.7% | [6] -14.7%

Cc1ccc(NC(=O)CCC(NS(=O)(=O)c2ccc(C)cc2)C(=O)O)cc1 (stereo unspecified)
inactive: [1] 26.4% | [2] 17.5% | [3] 25.6% | [4] 18.6% | [5] -1.1% | [6] 42.1%

Cc1cc(O)c(/C=N/C(=O)NN)c(=O)o1
inactive: [1] -40.6% | [2] -11.1% | [3] -20.1% | [4] -22.4% | [5] -22.5% | [6] -42.5%

Cc1ccc(NCC#N)cc1
inactive: [1] 27.1% | [2] 15.2% | [3] -1.1% | [4] -12.6% | [5] 15.4% | [6] 36.5%

NS(=O)(=O)c1ccc(N=Nc2nc3[nH]c(=O)[nH]c(=O)c3[nH]2)cc1
inactive: [1] 22.3% | [2] -9.2% | [3] 3.05% | [4] -4.85% | [5] -7.2% | [6] 18.6%

COc1nc2[nH]ccc2c(=O)n1C
inactive: [1] -10.9% | [2] -20.1% | [3] -9.1% | [4] 10.3% | [5] -10.4% | [6] 17.4%

CN(C)C(=S)N(C(=S)N(C)C)c1ccc(Cl)cc1
inactive: [1] -7.9% | [2] -11.8% | [3] -7.15% | [4] -4.1% | [5] 3.1% | [6] -17.8%

C=CCNC(=S)Nc1cccc(OC(=O)NC2CCCCC2)c1
inactive: [1] -0.15% | [2] 2.05% | [3] 3.75% | [4] -19.6% | [5] 14.3% | [6] -4.7%

C/C(CC(=O)Nc1ccc(C)cc1)=N\NC(N)=S
inactive: [1] -13.5% | [2] -7.7% | [3] 3.45% | [4] 8.3% | [5] -1% | [6] -19.6%

Nc1ccccc1Nc1ccncc1
inactive: [1] -3% | [2] 11.2% | [3] -1.7% | [4] -26.9% | [5] -23.8% | [6] -5.7%

CCN1OCC(C)(C(=O)OC)C1C (stereo unspecified)
inactive: [1] -13.9% | [2] -13.1% | [3] -10.7% | [4] -31% | [5] 9.9% | [6] -21.1%

CCC(O)C1CCCCN1 (stereo unspecified)
inactive: [1] -20.8% | [2] -7% | [3] -12.2% | [4] -4.05% | [5] -17.5% | [6] -11.2%

COc1ccc(-c2cc(-c3ccccc3)c(C#N)c(=O)n2C2OC(CO)C(O)C(O)C2O)cc1 (stereo unspecified)
inactive: [1] -8.2% | [2] 11.6% | [3] 2.45% | [4] 12.8% | [5] -5.6% | [6] -2.05%

O=C(OCCCl)C1OC(n2cc(F)c(=O)[nH]c2=O)CC1O (stereo unspecified)
inactive: [1] 23.4% | [2] 3.35% | [3] 2.5% | [4] 8.7% | [5] 2.55% | [6] -3.1%

O=C(CP(=O)(c1ccccc1)c1ccccc1)c1cccc(C(=O)CP(=O)(c2ccccc2)c2ccccc2)c1
inactive: [1] -6.35% | [2] -10.1% | [3] -7.05% | [4] -15.7% | [5] -21.1% | [6] -2.4%

COC(=O)/C(=N\NC(C)(C)C)C(C(=O)C(=O)Nc1cc(C)ccc1C)c1nc2ccccc2[nH]c1=O (stereo unspecified)
inactive: [1] -18.8% | [2] -6.9% | [3] -1.5% | [4] 18.8% | [5] -7.95% | [6] -17.8%
